Over roughly 68,000 sequences, “fluorescence intensity (a.u.)” has its median near 9,100; the highest 2% begin near 16,000. This is one part of a sample in which the highest values are shown more often than they occur.
Each sequence was assayed against OsWRKY34 (Oryza sativa, UniProt Q0JBA9 1-250) (assay: protein-binding microarray (RPBM); PBS, 2% BSA, 51.3 ng/ul salmon testes DNA, 50 uM zinc acetate, 200 nM TF, 25 C, 1 h; high values mean tight binding). Settings: protein: recombinant; tags: N-terminal polyhistidine and DsRed monomer fusion (pET32a); label: CyDye5-dUTP incorporated in the synthesized complementary strand; 3' TTTTT single-stranded linker to array surface; dsDNA, one strand shown.
OsWRKY34, sequence (Q0JBA9 entry or part of it): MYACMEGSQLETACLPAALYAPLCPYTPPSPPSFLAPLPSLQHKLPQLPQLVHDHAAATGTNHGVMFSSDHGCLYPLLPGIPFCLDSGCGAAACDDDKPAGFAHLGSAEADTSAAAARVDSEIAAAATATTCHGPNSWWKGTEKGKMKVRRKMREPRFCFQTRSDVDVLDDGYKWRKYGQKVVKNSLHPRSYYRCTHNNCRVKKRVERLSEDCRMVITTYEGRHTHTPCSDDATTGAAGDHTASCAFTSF
Summary of the method: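 Binding signal here means per-feature fluorescence intensity in arbitrary units. The values were read on an Axon 4000B scanner after a custom Agilent array, double-stranded by primer extension with Cy5-dUTP, was incubated with 200 nM protein at 25 °C for 1 h in PBS with 2% BSA, salmon testes DNA and 50 µM zinc acetate, then washed. The proteins were transcription factors with an N-terminal polyhistidine tag and DsRed, expressed in E. coli BL21-CodonPlus and purified on Ni–NTA.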
“CACAGATCATTACACACTGTTTGAGCATCTCTCTATTCCTCGGAGTCACCTAGTGCAG” was tested, and the binding signal was 8320 fluorescence intensity (a.u.). In the case of “ACTCCCTCCGTTTCAAAATGTTTGACATCATTGACTTTTTCGGAGTCACCTAGTGCAG”, the binding signal is reported as 11100 fluorescence intensity (a.u.). In the case of “CCTCGCCGTCGCCGGTCCTCGTCTCCTCCTCTATCTATATCGGAGTCACCTAGTGCAG”, the binding signal is reported as 8600 fluorescence intensity (a.u.). With “CTCCCTCCATCCCAAAATGTTTGACGCCGTTGACTTTTTACGGAGTCACCTAGTGCAG” the binding signal was 15900 fluorescence intensity (a.u.). In the case of “ATCTGTTATGTTTGCCCTGTCATTGGTTCTGCTAATCAATCGGAGTCACCTAGTGCAG”, the binding signal is reported as 9160 fluorescence intensity (a.u.). With “GGTTGCGTTGTTGCGGGCGTTGTTGCGGGCGGGCGGTCAGCGGAGTCACCTAGTGCAG” the binding signal was 16600 fluorescence intensity (a.u.). “TCCACCCATCCTCATCATTATCCTCTCTCTCCTCTCTCACCGGAGTCACCTAGTGCAG” was tested, and the binding signal was 9640 fluorescence intensity (a.u.). For “CTCCCGTCAGTTGACCGTGTGTTGACCGTTAATTCTCAAGCGGAGTCACCTAGTGCAG”, the binding signal was 17500 fluorescence intensity (a.u.). For “GCGAACCGCGAATACAATAGCCGGCGCCCCGCGCGTACACCGGAGTCACCTAGTGCAG”, the binding signal was 8070 fluorescence intensity (a.u.). “CAATGTATTCAGGTACGCCGATTATTTGGTTGGTAGTAGTCGGAGTCACCTAGTGCAG” was tested, and the binding signal was 11500 fluorescence intensity (a.u.). With “AAACTGGGCCATATCGGTTGGTTTTTGCTCTCTACGTCTCCGGAGTCACCTAGTGCAG” the binding signal was 9280 fluorescence intensity (a.u.). With “TAGATTCTCTTTCTATTTTCTTTCCACTTAGCTTAGATATCGGAGTCACCTAGTGCAG” the binding signal was 9100 fluorescence intensity (a.u.). “AATGTGGGAGAAGGGGAGGAGAGAGGGGAGGGGAGGGGACCGGAGTCACCTAGTGCAG” was tested, and the binding signal was 16500 fluorescence intensity (a.u.). With “TATGGACTGTTTTGTTTTGTTCCCCTAGCTAGAATTATTCCGGAGTCACCTAGTGCAG” the binding signal was 9880 fluorescence intensity (a.u.). With “TCTTGATTGGTTGTTTTGGTTTGTTTCTTATTTATGTTTGCGGAGTCACCTAGTGCAG” the binding signal was 8920 fluorescence intensity (a.u.). For “TTTGCAACATTTGATTACTCGTCTTATTTAATTTTTTTTTCGGAGTCACCTAGTGCAG”, the binding signal was 8230 fluorescence intensity (a.u.). “TCATACATGTGATCACTCACTCACTCTCACACACACTCTCCGGAGTCACCTAGTGCAG” was tested, and the binding signal was 10100 fluorescence intensity (a.u.). For “GGAGAGGAGCGGGCGGGTTGGTGTTGGGAAGGGAGGGATGCGGAGTCACCTAGTGCAG”, the binding signal was 18200 fluorescence intensity (a.u.). “TTCTTTTTTTGGCTTCCTTTTTTTTGTGTGTATATATGTACGGAGTCACCTAGTGCAG” was tested, and the binding signal was 13700 fluorescence intensity (a.u.). In the case of “GGAGGTGGGGATGGTGGGAGGTTTTGGTTTGGTAAAATAGCGGAGTCACCTAGTGCAG”, the binding signal is reported as 19800 fluorescence intensity (a.u.). With “ACCGCACAGAGAGGGAGGAGGCGGGGAGGACGGTGAGGGGCGGAGTCACCTAGTGCAG” the binding signal was 10500 fluorescence intensity (a.u.). “TATATATATGTGTGTGTGTGTGTGTGTGTGTGTGTGTGTGCGGAGTCACCTAGTGCAG” was tested, and the binding signal was 10100 fluorescence intensity (a.u.). With “CGAGGGAGGGGAGGCGGCGGAGGCGAGAGAGGAGAGGGGACGGAGTCACCTAGTGCAG” the binding signal was 11000 fluorescence intensity (a.u.). In the case of “GTTTGACACCGTTGACTTTTTTAAATATGTTTGACCGTTTCGGAGTCACCTAGTGCAG”, the binding signal is reported as 25000 fluorescence intensity (a.u.). “ACTTTTTTAAACATGTTTGGCCGTTCGTCTTATTCAAAAACGGAGTCACCTAGTGCAG” was tested, and the binding signal was 9620 fluorescence intensity (a.u.). “CGAGGGAGAGGGGAGAGGGGAGTGCGGCGGGTGAGGCGGGCGGAGTCACCTAGTGCAG” was tested, and the binding signal was 9650 fluorescence intensity (a.u.). “CAAATTTGGTATTTCTCTCTGCTCACTCCATCCCTCAACTCGGAGTCACCTAGTGCAG” was tested, and the binding signal was 8830 fluorescence intensity (a.u.). In the case of “CCTCGTACGTGTTGGTGTTGCCAAGCCCAAGCCAGTAGTACGGAGTCACCTAGTGCAG”, the binding signal is reported as 8990 fluorescence intensity (a.u.). In the case of “TTGTGCTGGTTTTGGTTTTGGTTTTGGGTTGCATGTATGTCGGAGTCACCTAGTGCAG”, the binding signal is reported as 9790 fluorescence intensity (a.u.). “GGAGGGAGTAGTATATTGGGGATTTTCAGTTGGGTCTGGGCGGAGTCACCTAGTGCAG” was tested, and the binding signal was 14200 fluorescence intensity (a.u.). In the case of “CTGGGTGTGGGTGTGGGTCTGGGTCTGGGTGGAAGAGGAACGGAGTCACCTAGTGCAG”, the binding signal is reported as 21200 fluorescence intensity (a.u.). With “ACAGCTCTGCTCAACCTTGCCATCTCGATCAATCGATCCTCGGAGTCACCTAGTGCAG” the binding signal was 11400 fluorescence intensity (a.u.). With “CTACTACTCTTTTCTCAGAGCTAGTGAGGGGCGGGCGGGCCGGAGTCACCTAGTGCAG” the binding signal was 17500 fluorescence intensity (a.u.). For “AGACGTATTCCTGTATCCGCCTATCCGTATCTTGGTATCACGGAGTCACCTAGTGCAG”, the binding signal was 8300 fluorescence intensity (a.u.). For “GACCTATTTTCGCGATTTTCCCCGGTTGACCACTACTTTTCGGAGTCACCTAGTGCAG”, the binding signal was 13100 fluorescence intensity (a.u.). “TTCGCTCACCTCTCGATCGATCGACCTGCCAACATCAACACGGAGTCACCTAGTGCAG” was tested, and the binding signal was 10400 fluorescence intensity (a.u.). With “CGGATGGTCAAACGTTGGTCAAAAAGTCAACGGCGTCATACGGAGTCACCTAGTGCAG” the binding signal was 19600 fluorescence intensity (a.u.). “TTATTGTTTTTATTGTCTTTTTTTCTTTATATTTCCAAAACGGAGTCACCTAGTGCAG” was tested, and the binding signal was 11400 fluorescence intensity (a.u.). For “CGGAGAAGTCCGGGCAGGCAAGGGGATGGGGATGGGGATGCGGAGTCACCTAGTGCAG”, the binding signal was 12400 fluorescence intensity (a.u.). “ACCTAGATCCACCTCGTTAGTTTATTTTGTGAGAGTGCTCCGGAGTCACCTAGTGCAG” was tested, and the binding signal was 9140 fluorescence intensity (a.u.). With “TTGACACCGTTGACTTTTTAGTACATGTTTGACCGTTCGTCGGAGTCACCTAGTGCAG” the binding signal was 41400 fluorescence intensity (a.u.). “TATCTTGCCTAGCATATTGTCCGTGCGTTATTGCGATTTTCGGAGTCACCTAGTGCAG” was tested, and the binding signal was 10500 fluorescence intensity (a.u.). “TTTAATGTATCACACCGTTAATTTTTTTTCAACGTTTGACCGGAGTCACCTAGTGCAG” was tested, and the binding signal was 8900 fluorescence intensity (a.u.). For “TCCGTATTTTAATGTATGACGCTGTTGACTTTCGACCTACCGGAGTCACCTAGTGCAG”, the binding signal was 13900 fluorescence intensity (a.u.). With “GGGTTGATGTGTGGTGAAGGGTAGGTAATTTGTAGGAGTACGGAGTCACCTAGTGCAG” the binding signal was 10800 fluorescence intensity (a.u.). In the case of “GGGAGGGGAGGACGGCGACGGCGGCGGCGGCGGGGTGTGGCGGAGTCACCTAGTGCAG”, the binding signal is reported as 10800 fluorescence intensity (a.u.). “TTTAAAACTAGGACCTGAGTAAATATTTTTCTTGAGTTTTCGGAGTCACCTAGTGCAG” was tested, and the binding signal was 8040 fluorescence intensity (a.u.). In the case of “TAGCTCACATCGTTTTACGTATCTTCCCAATCTCCTGATCCGGAGTCACCTAGTGCAG”, the binding signal is reported as 8950 fluorescence intensity (a.u.). For “TCTGTATATAAGGCCTGATTTAGTTCCCAAATTTTTTTTCCGGAGTCACCTAGTGCAG”, the binding signal was 8100 fluorescence intensity (a.u.). With “ATGTTTACGTGCAACACATTATGGTTCTCTTCTCTGTAAACGGAGTCACCTAGTGCAG” the binding signal was 8230 fluorescence intensity (a.u.). With “CCTTAGTCAGCCTCTGCTTCTGCTCCGTGCTCGCCGGCGCCGGAGTCACCTAGTGCAG” the binding signal was 12600 fluorescence intensity (a.u.). In the case of “TATAGGTCCCACGCTATCTCAGTCGCCACATCAGCTAAAACGGAGTCACCTAGTGCAG”, the binding signal is reported as 8690 fluorescence intensity (a.u.). For “ATTTGACACCGTTAACCTTTTAGCACATGTTTGACCGTTCCGGAGTCACCTAGTGCAG”, the binding signal was 11900 fluorescence intensity (a.u.). With “CAGCGACGGTGGGGAGGTGGGCGTGGGCGGTTGCCGGCGGCGGAGTCACCTAGTGCAG” the binding signal was 11200 fluorescence intensity (a.u.). In the case of “CTTGCTGCCTGGATTTCTCCCTGTTTGCTCCCTGACGGAGCGGAGTCACCTAGTGCAG”, the binding signal is reported as 9470 fluorescence intensity (a.u.). “CTCTCTCCGTATTATAATGTATGATGCCGTTGACTTTTTGCGGAGTCACCTAGTGCAG” was tested, and the binding signal was 35200 fluorescence intensity (a.u.). With “TTCGTTTTTCTTTTTTTTTTGATGGGGAGGTTGTAAAATGCGGAGTCACCTAGTGCAG” the binding signal was 13800 fluorescence intensity (a.u.).

— paper PMC7819943, “Rice protein-binding microarrays: a tool to detect cis-acting elements near promoter regions in rice”
